According to PubChem BioAssay (NCATS):
Results filed as inconclusive are left out. Entries that show only a call come without a potency. The source made the active and inactive calls. The call rests on the fitted dose curve; in most records, active means well fitted cell-killing curve with a large enough effect; inconclusive means small, poorly fitted or top-dose-only effect; inactive means flat fitted curve, though single readings scatter.

assay: Cell Viability - LYMP1-002 - Assay at 40 hr (AID 994); conditions: LYMP1-002 lymphoblastoid cell viability; series mostly up to 92.2 µM; further: nearly all actives have a fitted effect of over 60% in size
Source text: NIH Chemical Genomics Center [NCGC]
NIH Molecular Libraries Screening Centers Network [MLSCN]
National Institutes of Environmental Health Sciences [NIEHS]
National Toxicology Program [NTP]
We have developed a 1536-well cell-based assay for quantitative high throughput screening (qHTS) against a number of cell lines to determine in vitro cytotoxicity of small molecules. This particular assay uses a human lymphoblastoid cell line (LYMP1-002) purchased from Coriell Institute for Medical Research.
NCGC Assay Protocol Summary:
The CellTiter-Glo luminescent cell viability assay (Promega) is a homogeneous method to measure the number of viable cells in culture. The end point readout of this assay is based on quantitation of intracellular ATP, an indicator of metabolic activity, using the luciferase reaction. Luciferase catalyzes the oxidation of beetle Luciferin to oxyluciferin and light in the presence of ATP. The luminescent signal is proportional to amount of ATP present.
Using the CellTiter-Glo luminescent cell viability assay, the amount of cellular ATP was measured in the lymphoblastoid cell line with complete culture medium following compound treatment for 40 hours. The assay was performed in opaque white Kalypsys 1536-well plates. In the screen, tetraoctylammonium bromide was used as positive control. Library compounds were measured for their ability to cause acute toxicity in the cell line, as reflected by a decrease in intracellular ATP levels, in a concentration-dependent manner. […] AC50 values were determined from concentration-response data modeled with the standard Hill equation.
qHTS protocol for CellTiter Glo lymphoblastoid cellular assay
[Step] [Parameter] [Value] [Description]
1. Reagent; 5 uL; 2500 lymphoblastoid cells/well
2. Time; 5 hr; 37 C incubation
4. Controls; 23 nL; Tetraoctylammonium bromide 6.4pM to 92 uM
5. Time; 40 hr; 37 C incubation
6. Reagent; 5 uL; CellTiter Glo reagent
7. Time; 30 min; Room Temperature
8. Detection; Luminescence; Viewlux plate reader
Keywords: cell viability, cytotoxicity, lymphoblastoid cell line, luminescence, NTPHTS, NTPHTS_NCGC, NIEHS, DSSTox, MLSMR, MLSCN, NIH Roadmap, qHTS, NCGC
Potency means the concentration at half of the fitted maximal effect.

Row | Structure (SMILES) | Potency
1 | Cc1cn([C@H]2C=C[C@@H](CO)O2)c(=O)[nH]c1=O | inactive
2 | Cc1ccc(-c2cc(C(F)(F)F)nn2-c2ccc(S(N)(=O)=O)cc2)cc1 | inactive
3 | CC(C)NCC(O)c1ccc(O)c(O)c1 (centres undefined) | inactive
4 | Cc1cn([C@H]2C[C@H](N=[N+]=[N-])[C@@H](CO)O2)c(=O)[nH]c1=O | inactive
5 | Cn1c(=O)c2[nH]cnc2n(C)c1=O | inactive
6 | COc1ccc2c(c1)c(CC(=O)O)c(C)n2C(=O)c1ccc(Cl)cc1 | inactive
7 | CC(COc1ccccc1)N(CCCl)Cc1ccccc1 (centres undefined) | inactive
8 | NS(=O)(=O)c1cc2c(cc1Cl)NCNS2(=O)=O | inactive
9 | CCC1(c2ccccc2)C(=O)NCNC1=O | inactive
10 | Cn1c(=O)c2c(ncn2C)n(C)c1=O | inactive
11 | N[C@@H](Cc1c[nH]c2ccc(O)cc12)C(=O)O | inactive
12 | O=c1c(-c2ccc(O)cc2)coc2cc(O)cc(O)c12 | inactive
13 | COc1cc2c(c(OC)c1OC)-c1ccc(OC)c(=O)cc1[C@@H](NC(C)=O)CC2 | 31.6 nM (active)
14 | Nc1ccn([C@H]2CC[C@@H](CO)O2)c(=O)n1 | inactive
15 | NCCS(=O)(=O)O | inactive
16 | Nc1c2c(nc3ccccc13)CCCC2 | inactive
17 | Clc1ccc(C(c2ccccc2Cl)C(Cl)Cl)cc1 (centres undefined) | inactive
18 | COc1ccc2[nH]cc(CCNC(C)=O)c2c1 | inactive
19 | CC(C)C(=O)Nc1ccc([N+](=O)[O-])c(C(F)(F)F)c1 | inactive
